High-throughput results from PubChem.
KLK7 zymogen act = activates the human kallikrein-7 zymogen. hit rate 0.9% among 370,000. purified proKLK7, EDANS-DABCYL substrate fluorescence; 100% is mature enzyme control, 0% vehicle. activation, % at 7 µM. P49862;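 active = activation above the mean of all tested compounds plus 3 SD, computed per campaign excluding outliers beyond control limits, cut at about 13% in these data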
GRIN3A LBD mod = NR3A (human) ligand-binding domain modulation; AID 1259313; hit rate 2.5% among 340,000; Tm shift relative to glycine control, % at 25 µM; NR3A LBD differential scanning fluorimetry, Tm shift; 0% = protein alone, 100% = glycine-bound protein;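 active = melting temperature shift of at least 10% of the positive control shift, at one fixed dose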
ADAM17 inh = ADAM17 inhibition, QFRET primary screen; hit rate 0.83% among 370,000; AID 720648; recombinant ADAM17, EDANS/DABCYL FRET peptide cleavage; P78536; inhibition, % at 6.95 µM;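 active = inhibition above the mean of compounds lying between control limits plus 3 SD, set per campaign, cut at about 8.5% in these data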;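 note: 0% = DMSO-only wells as the low control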
FAS-TE inh = FAS thioesterase (human) inhibition; P49327; recombinant FAS-TE, OMFH fluorogenic substrate, fluorescence endpoint; inhibition, % at 15 µM; hit rate 0.67% among 360,000;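 active = compounds whose normalised, plate-corrected inhibition of enzyme fluorescence in the single-dose primary screen is 50% or more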;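 note: 0% = DMSO with enzyme and 100% = substrate without enzyme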
ADAM10 inh = inhibits human ADAM10; O14672; recombinant ADAM10, EDANS/DABCYL FRET peptide cleavage, 3 h; inhibition, % at 7 µM; hit rate 0.62% among 370,000; AID 720582;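 active = inhibition above a per-campaign cutoff equal to the mean of compounds falling between control-based bounds plus 3 SD, cut at about 20% in these data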;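 note: 0% = DMSO wells while the 100% control is not disclosed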
ADAM10 confirm = confirmation of inhibitors of human ADAM10; shares compounds with ADAM10 inh; inhibition, % at 6.95 µM; ADAM10 QFRET peptide cleavage, EDANS fluorescence; hit rate 1% among 2,100;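 active = inhibition above about 20% chosen separately for each screening run, limit read from the data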;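 note: 0% = DMSO wells and 100% = marimastat wells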
ADAM17 counter = ADAM17 inhibition, counter-screen for ADAM10 exosite hits; inhibition, % at 6.95 µM; hit rate 0.5% among 2,100; ADAM17 QFRET peptide cleavage, EDANS fluorescence; shares compounds with ADAM10 inh;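 active = mean triplicate inhibition above the solvent-only control wells' mean plus 3 SD, cut at about 12% in these data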;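 note: 0% = DMSO wells and 100% = marimastat wells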
ADAM10 counter = counter-screen for ADAM17 exosite inhibitors: inhibitors of human ADAM10; shares compounds with ADAM17 inh; recombinant ADAM10, EDANS/DABCYL FRET peptide cleavage, 3 h; inhibition, % at 6.95 µM; hit rate 47% among 2,900; AID 743256;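 active = mean inhibition over the triplicate runs exceeds the activity threshold set in the earlier primary screen, cut at about 20% in these data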;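 note: 0% = DMSO wells and 100% = marimastat wells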
ADAM17 confirm = human ADAM17 inhibition, confirmation | shares compounds with ADAM17 inh | recombinant ADAM17, EDANS/DABCYL QFRET peptide cleavage | inhibition, % at 6.95 µM | hit rate 65% among 2,900 | AID 743257;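 active = mean inhibition across replicates above the hit cutoff set in the primary screen, cut at about 8.5% in these data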;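 note: 0% = DMSO wells and 100% = marimastat wells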
Active calls of the source: *; nt = no result given. An excerpt weighted towards active compounds, which were near 4.6% of everything screened.

SMILES	KLK7 zymogen act	GRIN3A LBD mod	ADAM17 inh	FAS-TE inh	ADAM10 inh	ADAM10 confirm	ADAM17 counter	ADAM10 counter	ADAM17 confirm
CCCCCCNC(=O)O[C@H]1Cn2c(=O)n(CCCCCC)c(=O)n2[C@@H]2CN(S(=O)(=O)c3ccc(C)cc3)C[C@]12O	0.0	nt	11.2*	19.6	20.4*	13.7	3.5	39.9*	21.6*
O=C(NC(NC(=S)Nc1cccc(Cl)c1)C(Cl)(Cl)Cl)OCc1ccccc1 (stereo not given)	0.2	29.4*	10.3*	36.9	28.4*	11.5	3.8	35.0*	20.2*
CN[C@H]1C[C@H]2c3cc(-c4ccc5c(c4)OCO5)ccc3CCN2C[C@H]1[C@H](C)O	0.0	nt	-2.2	nt	7.6	nt	nt	nt	nt
O=C(N[C@H](C(=O)N1CCC[C@H]1C(=O)NCCc1ccccc1Cl)c1ccccc1)C1CC1	0.5	nt	-6.4	nt	-15.5	nt	nt	nt	nt
NC(=O)c1cccnc1Nc1ccccc1F	-0.1	-1.0	2.5	-11.5	5.2	nt	nt	nt	nt
Cc1ccc(NC(=O)C2CCCN(c3nnc(-n4cccc4)s3)C2)c(C)c1 (stereo not given)	0.1	nt	0.5	nt	0.8	nt	nt	nt	nt
CCn1nc(C)c(C2C(C#N)=C(N)OC3=C2C(=O)CCC3)c1C (stereo not given)	0.0	-2.6	-5.1	-8.5	-3.7	nt	nt	nt	nt
N#CCCN(C(=O)COC(=O)c1ccc(CNS(=O)(=O)c2ccc(F)c(Cl)c2)cc1)c1ccc(F)cc1	0.5	1.0	11.6*	16.6	20.6*	1.6	0.5	34.5*	22.0*
O=c1cc(NS(=O)(=O)c2ccccc2)nc(SCc2ccc(Cl)cc2)[nH]1	-0.1	20.2*	10.5*	29.6	20.0*	9.9	3.4	24.8*	13.7*
CC(C)(C)c1ccc(-c2nnc(SCC(=O)Nc3ccc4cn[nH]c4c3)n2-c2ccc(Cl)cc2)cc1	-0.5	nt	4.2	nt	9.6	nt	nt	nt	nt
O=C(NCc1cccc(Cl)c1)c1ccc(S(=O)(=O)Nc2cccc(C(F)(F)F)c2)cc1	1.1	28.0*	15.3*	25.7	38.9*	4.6	1.1	34.4*	17.9*
CCC[C@H]1[C@@H](N(C)Cc2ccccc2)CC[C@@]23CCCN2C(=O)CCC[C@@H]13	nt	nt	0.5	nt	2.7	nt	nt	nt	nt
N#Cc1nc(COc2ccc(Cl)cc2)oc1N1CCN(Cc2ccccc2)CC1	0.8	1.8	8.6*	21.2	21.9*	1.5	1.3	25.8*	16.4*
Cc1ccc(N(CC(O)CON=C2c3ccccc3-c3ccccc32)S(C)(=O)=O)cc1 (stereo not given)	-0.3	-3.9	12.4*	31.0	21.5*	7.3	2.3	21.5*	14.2*
COc1ccc(NC(=O)c2ccc(NS(=O)(=O)c3c(C)noc3C)cc2)cc1OC	0.2	-3.5	-0.8	-1.0	4.0	nt	nt	nt	nt
CCN(CC)C(=O)[C@H]1C[C@H](CC(=O)NCc2cccc(C(F)(F)F)c2)C(=O)N2CCc3c([nH]c4ccc(Cl)cc34)[C@]12C	0.0	-2.0	10.7*	35.7	23.2*	3.0	1.2	30.8*	13.4*
COc1ccc(Cn2cc(CN3[C@H](Cc4ccccc4)COc4cc(Br)ccc4S3(=O)=O)nn2)cc1	0.6	nt	-1.4	nt	-0.9	nt	nt	nt	nt
CC(O)(c1cccc(F)c1)c1nc(-c2cccc(C(F)(F)F)c2)cs1 (stereo not given)	-0.4	nt	11.1*	42.6	23.2*	6.6	1.6	45.4*	28.1*
